Source: publication PMC4336329 (PLoS ONE, 2015)
Among all 310,000 compounds or so, about 14,000 (4.5%) showed an effect of 50% or more. The effect is printed as a negative number. Only a selection was taken, and strong results are over-represented in it overall.

target: human ether-à-go-go-related gene (hERG) potassium channel (human, UniProt Q12809); assay: primary screen, population patch clamp on CHO cells stably expressing hERG; higher = less effect of the substance
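Note: peak tail current of the secondary pulse compared with the same well before compound.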

Sequence of human ether-à-go-go-related gene (hERG) potassium channel (Q12809 whole entry, looked up): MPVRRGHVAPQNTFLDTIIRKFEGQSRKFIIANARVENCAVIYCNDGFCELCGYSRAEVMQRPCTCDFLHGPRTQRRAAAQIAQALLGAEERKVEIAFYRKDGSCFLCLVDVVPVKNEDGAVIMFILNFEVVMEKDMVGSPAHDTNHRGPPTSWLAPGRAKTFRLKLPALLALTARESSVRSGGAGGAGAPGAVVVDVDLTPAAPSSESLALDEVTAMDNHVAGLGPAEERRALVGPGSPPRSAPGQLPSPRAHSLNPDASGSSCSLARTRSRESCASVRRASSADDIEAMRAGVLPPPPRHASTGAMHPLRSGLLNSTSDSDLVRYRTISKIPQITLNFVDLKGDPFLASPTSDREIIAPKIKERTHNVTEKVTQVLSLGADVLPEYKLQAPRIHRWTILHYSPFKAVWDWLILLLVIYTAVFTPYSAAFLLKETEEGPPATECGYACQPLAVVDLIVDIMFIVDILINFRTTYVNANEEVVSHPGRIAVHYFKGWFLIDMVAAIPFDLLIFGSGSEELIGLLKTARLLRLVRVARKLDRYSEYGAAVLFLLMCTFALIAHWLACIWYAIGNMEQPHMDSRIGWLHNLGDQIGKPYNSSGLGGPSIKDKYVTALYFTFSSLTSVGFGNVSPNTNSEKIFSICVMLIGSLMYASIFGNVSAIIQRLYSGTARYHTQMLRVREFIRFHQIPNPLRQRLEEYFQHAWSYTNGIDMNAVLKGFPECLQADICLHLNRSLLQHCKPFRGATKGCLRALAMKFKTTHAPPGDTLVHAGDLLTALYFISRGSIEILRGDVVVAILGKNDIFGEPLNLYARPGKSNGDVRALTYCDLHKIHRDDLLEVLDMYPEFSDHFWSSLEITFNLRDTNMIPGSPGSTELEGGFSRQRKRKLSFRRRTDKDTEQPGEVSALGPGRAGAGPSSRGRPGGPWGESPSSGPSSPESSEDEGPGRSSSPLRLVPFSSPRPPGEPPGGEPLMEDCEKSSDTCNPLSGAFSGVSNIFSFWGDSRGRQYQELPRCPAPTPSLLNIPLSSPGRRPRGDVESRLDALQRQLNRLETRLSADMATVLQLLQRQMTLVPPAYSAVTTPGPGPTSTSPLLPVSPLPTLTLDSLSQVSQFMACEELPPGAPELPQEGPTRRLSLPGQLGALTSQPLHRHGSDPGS

Structure (SMILES)	hERG current change (%, negative = inhibition) at 10uM
Cc1ccsc1CN(C)C(=O)c1cc(S(=O)(=O)N2CCOCC2)ccc1N1CCCC1	-40.5%
CCN(CC)c1ccc(N)cc1S(=O)(=O)Nc1ccc(OC)cc1	-4.91%
CCCCN(CC(=O)NCc1ccc(F)cc1)C(=O)c1ccco1	8.72%
NS(=O)(=O)c1ccc(CCNC(=O)/C=C/c2ccc([N+](=O)[O-])cc2)cc1	-69.8%
CCCCN(C)CCCNC(=O)c1cn(C)c2ccc(S(=O)(=O)N(C)C3CCCCC3)cc2c1=O	-75%
O=C(Cn1cccc1C(=O)c1ccccc1)NCCCc1ccccc1	-8.33%
COc1cccc(OC)c1OCCN1CCN(C(c2ccccc2)c2ccccc2)CC1	-72.7%
CCOc1cc(C(=S)N2CCCCC2)ccc1OCC(=O)NCc1ccccc1	-31.2%
O=C(Cc1cccc2ccccc12)NC(NC(=S)Nc1ccccc1Cl)C(Cl)(Cl)Cl (stereo not drawn)	11.7%
OC1CCC(Nc2ncnc3sccc23)CC1 (stereo not drawn)	13.2%
Cc1ccccc1C(=O)Nc1ccnn1C1CCN(Cc2cnn(C)c2)CC1	-26.5%
CC(=O)N1CCN(c2ccc(NC(=O)c3ccccc3C)cc2)CC1	-0.597%
COC(=O)c1ccc(/C=C(/NC(=O)c2ccccc2)C(=O)N2CCOCC2)cc1	-9.15%
O=c1[nH]c(C2CCCN(S(=O)(=O)c3ccccc3)C2)nc2c1nnn2Cc1ccc(OC(F)(F)F)cc1 (stereo not drawn)	26.6%
CCCCN(C)CCNC(=S)Nc1ccc2nc(N3CCN(CC)CC3)cc(C)c2c1	2.83%
CS(=O)(=O)N(CC(=O)Nc1ccc(F)cc1)C1CCCCC1	12.6%
Cc1nc2cc(C(F)(F)F)ccc2n1C1CCN(CC(=O)N2CCOCC2)CC1	-44.4%
Cc1ccc(S(=O)(=O)NNC(=O)c2ccc3ccccc3n2)cc1	3.47%
CSc1nnc(NC(=O)CCc2ccccc2)s1	-6.33%
COc1ccc(CCNC(=O)c2cc3c(=O)n4cccc(C)c4nc3n(Cc3ccco3)c2=N)cc1OC	-80.9%
Cc1ccc(C)c(NC(=O)COc2cccc3c2CCN(Cc2ccccc2)C3=O)c1	-10.1%
COc1ccccc1NC(=O)CN(Cc1ccco1)C(=O)c1cncc(Br)c1	-22.4%
COc1ccc(OCc2cc(C(=O)N3CCCCCC3)no2)c(Cl)c1	-11.7%
CCOC(=O)Cc1csc(NC(=O)Cc2ccccc2)n1	1.37%

Structure (SMILES)	hERG current change (%, negative = inhibition) at 10uM
CSc1ccc(-c2sc(Nc3ccccc3)n[n+]2-c2ccccc2)cc1.[Cl-]	-46.2%
Cc1cccc(N2CCN(C(=O)Cn3nc(C)n4cccc4c3=O)CC2C)c1 (stereo not drawn)	1.19%
Cc1ccc(-c2nn3c(C)nnc3s2)cc1NC(=O)COc1ccc(Cl)cc1	-70.6%
O=C(CCCN1C(=O)c2cccnc2C1=O)N1CC(=O)N(CCc2ccccc2)C(=O)C1	-9.44%
COc1ccc2[nH]c3c(=O)n(Cc4ccncc4)cnc3c2c1	-11%
C=CCn1c(-c2cccc(OC)c2OC)n[nH]c1=S	-24.3%
CCc1cc(Cn2nc(-c3ccccc3)cc2C(=O)NCCOC)on1	-9.96%
O=C(Cn1c(C(=O)N2CCN(C3CCCC3)CC2)cc2sccc21)c1ccccc1	-76.1%
Cc1cc(C)c[n+](CC(=O)c2ccccc2)c1.[Br-]	22.8%
Cc1n[nH]c(C)c1S(=O)(=O)N1CCCC(C(=O)N2CCN(c3ccc(Cl)cc3)CC2)C1 (stereo not drawn)	-75.1%
Cl.O=C(CNC1=NCCC1)c1ccc(Cl)cc1	-12.2%
COc1ccc(CNc2ncnc3cc(OC)c(OC)cc23)cc1	-3.69%
CCCC[C@@H]1C[C@H]1[C@@H](NC(=O)c1ccco1)c1ccc(C(=O)OC)cc1	-34%
Cc1cccc(NC(=O)/C(=C/c2cccc([N+](=O)[O-])c2)NC(=O)c2cccs2)c1	10.2%
Cc1ccc(-c2noc(CN3CCC(C(N)=O)CC3)n2)cc1	21.9%
CCOC(=O)c1nn(-c2ccc(Cl)cc2)c(=O)c(C#N)c1C	5.94%
COc1cc(C(=O)Nc2ccc3c(c2)OCCO3)ccc1OC(F)F	-5.02%
CCOC(=O)n1c(=O)n(Cc2ccc(Cl)cc2Cl)c2ccccc21	-3.22%
CN1/C(=C/C=N/n2cnnc2)C(C)(C)c2ccccc21	-1.92%
COc1cccc(C(=O)NCC(=O)N/N=C/c2cn[nH]c2-c2ccccc2)c1	-4.6%
Oc1cccc(Nc2nc(-c3ccccc3)nc3ccccc23)c1	9.56%
Cc1ccc(N/C(N)=N/c2nc(C(F)(F)F)cc(C(F)(F)F)n2)cc1	18.9%
Cc1cccc(N2C(S)=C(C#N)C(=O)NC23CCCCC3)c1	-7.13%
COc1ccc(-c2cc(=O)oc3cc(OCC(=O)NCCCn4ccnc4)ccc23)cc1	-65.4%
